Results published in PubChem BioAssay (NCATS).
Records with an inconclusive call do not appear. A number with no mark means an inactive call. The source made the active and inactive calls. The call rests on the fitted dose curve; in most records, active means well fitted inhibition curve with a large enough effect; inconclusive means small, poorly fitted or top-dose-only effect; inactive means flat fitted curve, though single readings scatter.

Test system: C2A
Test: qHTS profiling for inhibitors of Plasmodium falciparum proliferation (AID 504749); further: nearly all actives have a fitted effect of over 60% in size;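 on activity, negative = inhibition: 0% = DMSO vehicle and full inhibition = artemisinin control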
Conditions: P. falciparum in erythrocytes, SYBR Green DNA, 72 h; series mostly up to 28.7 µM; activity, negative = inhibition: at the top concentration
Method in brief: (§1)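 Quantitative HTS: compounds pinned into medium, infected erythrocytes added (0.3% parasitemia, 2.5% hematocrit), 72 h culture at 37 C under 5% CO2. Saponin/Triton lysis with SYBR Green I, overnight RT, then fluorescence read.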
Potency means the concentration at half of the fitted maximal effect.

Structure (SMILES) | Potency | activity, negative = inhibition
C[C@@H](NCCCc1cccc(C(F)(F)F)c1)c1cccc2ccccc12 | 8.91 µM (active) | 
COc1cc(NCc2ccc3nc(N)nc(N)c3c2C)cc(OC)c1OC | 0.631 µM (active) | 
NC(N)=NC(N)=NCCc1ccccc1 | inactive | 
CNNCc1ccc(C(=O)NC(C)C)cc1 |  | -11.5%
OC(Cn1cncn1)(Cn1cncn1)c1ccc(F)cc1F |  | 2.18%
O=c1cc(O)c(Cl)c[nH]1 |  | -3.8%
C1CCC(C(CC2CCCCN2)C2CCCCC2)CC1 (stereo not drawn) | 11.2 µM (active) | 
CC(C)NCC(O)c1ccc(NS(C)(=O)=O)cc1 (stereo not drawn) | inactive | 
Cc1cccc(N(C)C(=S)Oc2ccc3ccccc3c2)c1 |  | 4.36% [at 12.8 µM]
CC(=O)Oc1ccccc1C(=O)Nc1ncc([N+](=O)[O-])s1 |  | 2.22%
CC[C@H](C)C(=O)O[C@H]1C[C@@H](C)C=C2C=C[C@H](C)[C@H](CC[C@@H]3C[C@@H](O)CC(=O)O3)[C@H]21 |  | -5.7%
CC(C)OC(=O)C(C(=O)OC(C)C)=C1SC=CS1 |  | -0.187%
O=S(=O)(O)CCS |  | -0.226%
Cc1nnc(NS(=O)(=O)c2ccc(N)cc2)s1 |  | 6.16%
CNC1CCCN(c2c(F)cc3c(=O)c(C(=O)O)cn(C4CC4)c3c2OC)C1 (stereo not drawn) |  | -1.47%
S=P(N1CC1)(N1CC1)N1CC1 |  | -0.509%
COc1cc2c(Nc3ccc(Br)cc3F)ncnc2cc1OCC1CCN(C)CC1 | 3.16 µM (active) | 
N=C(N)c1ccc(OCCCCCOc2ccc(C(=N)N)cc2)cc1 | 1.26 µM (active) | 
O=C(O)c1cn(C2CC2)c2cc(N3CCNCC3)c(F)cc2c1=O |  | -26.4% [at 12.8 µM]
CCCc1nc(C)c2c(=O)[nH]c(-c3cc(S(=O)(=O)N4CCN(CC)CC4)ccc3OCC)nn12 |  | -19.6%
Nc1nc(N)c2nc(CNc3ccc(C(=O)NC(CCC(=O)O)C(=O)O)cc3)cnc2n1 (stereo not drawn) |  | 2.26%
COC(=O)Nc1nc2ccc(C(=O)c3ccccc3)cc2[nH]1 |  | -13.2% [at 12.8 µM]
Nc1nc(N)nc(-c2cc(Cl)ccc2Cl)n1 |  | 0.209%
CC(C)(Sc1cc(C(C)(C)C)c(O)c(C(C)(C)C)c1)Sc1cc(C(C)(C)C)c(O)c(C(C)(C)C)c1 |  | 0.504% [at 12.8 µM]
COc1ccc(-c2ccc3cc(C(=O)O)ccc3c2)cc1C12CC3CC(CC(C3)C1)C2 |  | 1.01%
NCCCC(O)(P(=O)(O)O)P(=O)(O)O |  | 2.11%
COC(=O)Nc1nc2ccc(Sc3ccccc3)cc2[nH]1 |  | -0.944% [at 12.8 µM]
CCc1cc(C(N)=S)ccn1 |  | 3.78%

Test system: CP185
Test: as above
Conditions: P. falciparum in erythrocytes, SYBR Green DNA, 72 h; series mostly up to 28.7 µM; activity, negative = inhibition: at the top concentration
Method in brief: as §1

Structure (SMILES) | Potency | activity, negative = inhibition
C[C@@H](NCCCc1cccc(C(F)(F)F)c1)c1cccc2ccccc12 | 11.2 µM (active) | 
COc1cc(NCc2ccc3nc(N)nc(N)c3c2C)cc(OC)c1OC | 0.562 µM (active) | 
NC(N)=NC(N)=NCCc1ccccc1 | inactive | 
CNNCc1ccc(C(=O)NC(C)C)cc1 |  | 2.9%
OC(Cn1cncn1)(Cn1cncn1)c1ccc(F)cc1F |  | 3.22%
O=c1cc(O)c(Cl)c[nH]1 |  | 9.37%
C1CCC(C(CC2CCCCN2)C2CCCCC2)CC1 (stereo not drawn) | 10 µM (active) | 
CC(C)NCC(O)c1ccc(NS(C)(=O)=O)cc1 (stereo not drawn) | inactive | 
Cc1cccc(N(C)C(=S)Oc2ccc3ccccc3c2)c1 |  | 2.69% [at 12.8 µM]
CC(=O)Oc1ccccc1C(=O)Nc1ncc([N+](=O)[O-])s1 |  | -0.437%
CC[C@H](C)C(=O)O[C@H]1C[C@@H](C)C=C2C=C[C@H](C)[C@H](CC[C@@H]3C[C@@H](O)CC(=O)O3)[C@H]21 |  | 1.86%
CC(C)OC(=O)C(C(=O)OC(C)C)=C1SC=CS1 |  | 10.4%
O=S(=O)(O)CCS |  | 1.11%
Cc1nnc(NS(=O)(=O)c2ccc(N)cc2)s1 |  | 16%
CNC1CCCN(c2c(F)cc3c(=O)c(C(=O)O)cn(C4CC4)c3c2OC)C1 (stereo not drawn) |  | 5.6%
S=P(N1CC1)(N1CC1)N1CC1 |  | 0.47%
COc1cc2c(Nc3ccc(Br)cc3F)ncnc2cc1OCC1CCN(C)CC1 | 3.55 µM (active) | 
O=c1oc2c(O)c(O)cc3c(=O)oc4c(O)c(O)cc1c4c23 |  | -18.5%
N=C(N)c1ccc(OCCCCCOc2ccc(C(=N)N)cc2)cc1 | 1.12 µM (active) | 
CCCc1nc(C)c2c(=O)[nH]c(-c3cc(S(=O)(=O)N4CCN(CC)CC4)ccc3OCC)nn12 |  | -17%
CC1=CC(=O)c2ccccc2C1=O |  | -9.01%
Nc1[nH]c(=O)ncc1F |  | 4.39% [at 12.8 µM]
Nc1nc(N)c2nc(CNc3ccc(C(=O)NC(CCC(=O)O)C(=O)O)cc3)cnc2n1 (stereo not drawn) |  | 8.1%
COC(=O)Nc1nc2ccc(C(=O)c3ccccc3)cc2[nH]1 |  | 0.653% [at 12.8 µM]
Nc1nc(N)nc(-c2cc(Cl)ccc2Cl)n1 |  | 6.94%
CC(C)(Sc1cc(C(C)(C)C)c(O)c(C(C)(C)C)c1)Sc1cc(C(C)(C)C)c(O)c(C(C)(C)C)c1 |  | 0.699% [at 12.8 µM]
COc1ccc(-c2ccc3cc(C(=O)O)ccc3c2)cc1C12CC3CC(CC(C3)C1)C2 |  | 1.73%
NCCCC(O)(P(=O)(O)O)P(=O)(O)O |  | 4.37%
COC(=O)Nc1nc2ccc(Sc3ccccc3)cc2[nH]1 |  | 3.28% [at 12.8 µM]
CCc1cc(C(N)=S)ccn1 |  | 9.07%

Test system: CP191
Test: as above
Conditions: P. falciparum in erythrocytes, SYBR Green DNA, 72 h; series mostly up to 28.7 µM; activity, negative = inhibition: at the top concentration
Method in brief: as §1

Structure (SMILES) | Potency | activity, negative = inhibition
COc1cc(NCc2ccc3nc(N)nc(N)c3c2C)cc(OC)c1OC | 0.251 µM (active) | 
NC(N)=NC(N)=NCCc1ccccc1 |  | -17.6% [at 12.8 µM]
OC(Cn1cncn1)(Cn1cncn1)c1ccc(F)cc1F |  | -3.2%
O=c1cc(O)c(Cl)c[nH]1 |  | 0.238%
C1CCC(C(CC2CCCCN2)C2CCCCC2)CC1 (stereo not drawn) | 11.2 µM (active) | 
CC(C)NCC(O)c1ccc(NS(C)(=O)=O)cc1 (stereo not drawn) | inactive | 
Cc1cccc(N(C)C(=S)Oc2ccc3ccccc3c2)c1 |  | -0.85% [at 12.8 µM]
CC(=O)Oc1ccccc1C(=O)Nc1ncc([N+](=O)[O-])s1 |  | -12.1%
CC[C@H](C)C(=O)O[C@H]1C[C@@H](C)C=C2C=C[C@H](C)[C@H](CC[C@@H]3C[C@@H](O)CC(=O)O3)[C@H]21 |  | -1.41%
CC(C)OC(=O)C(C(=O)OC(C)C)=C1SC=CS1 |  | -8.53%
O=S(=O)(O)CCS |  | 2.07%
Cc1nnc(NS(=O)(=O)c2ccc(N)cc2)s1 |  | 7.04%
CNC1CCCN(c2c(F)cc3c(=O)c(C(=O)O)cn(C4CC4)c3c2OC)C1 (stereo not drawn) |  | -5.94%
S=P(N1CC1)(N1CC1)N1CC1 |  | 0.169%
COc1cc2c(Nc3ccc(Br)cc3F)ncnc2cc1OCC1CCN(C)CC1 | 3.16 µM (active) | 
O=c1oc2c(O)c(O)cc3c(=O)oc4c(O)c(O)cc1c4c23 |  | -20.4%
N=C(N)c1ccc(OCCCCCOc2ccc(C(=N)N)cc2)cc1 | 0.398 µM (active) | 
O=C(O)c1cn(C2CC2)c2cc(N3CCNCC3)c(F)cc2c1=O |  | -28.7% [at 12.8 µM]
CCCc1nc(C)c2c(=O)[nH]c(-c3cc(S(=O)(=O)N4CCN(CC)CC4)ccc3OCC)nn12 |  | -29.5%
COc1cc([C@@H]2c3cc4c(cc3[C@H](O)[C@H]3COC(=O)[C@H]23)OCO4)cc(OC)c1OC | 3.55 µM (active) | 
CC1=CC(=O)c2ccccc2C1=O |  | 4.34%
Nc1[nH]c(=O)ncc1F |  | -9.55% [at 12.8 µM]
Nc1nc(N)c2nc(CNc3ccc(C(=O)NC(CCC(=O)O)C(=O)O)cc3)cnc2n1 (stereo not drawn) |  | 10.7%
COC(=O)Nc1nc2ccc(C(=O)c3ccccc3)cc2[nH]1 |  | -2.91% [at 12.8 µM]
Nc1nc(N)nc(-c2cc(Cl)ccc2Cl)n1 |  | -14.4%
CC(C)(Sc1cc(C(C)(C)C)c(O)c(C(C)(C)C)c1)Sc1cc(C(C)(C)C)c(O)c(C(C)(C)C)c1 |  | -12.5% [at 12.8 µM]
COc1ccc(-c2ccc3cc(C(=O)O)ccc3c2)cc1C12CC3CC(CC(C3)C1)C2 |  | 1.52%
NCCCC(O)(P(=O)(O)O)P(=O)(O)O |  | 2.87%
COC(=O)Nc1nc2ccc(Sc3ccccc3)cc2[nH]1 |  | -6.25% [at 12.8 µM]
CCc1cc(C(N)=S)ccn1 |  | 3.74%
